Screening data deposited in PubChem by The Scripps Research Institute Molecular Screening Center.
Most compounds without a hit are left out; they make up all but 4.1% or so of the library.
DAX1 inh-1: blocks DAX1 repression of SF-1 activated StAR promoter. inhibition, % at 6.8 µM. actives 1.1% (n = 370,000). HEK293T StAR-luciferase reporter, SF-1/DAX-1 repression relief;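 active = inhibition above the mean over all tested compounds plus 3 SD, cut at about 3.6% in these data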;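 also: 0% = DAX-1 cells with DMSO and 100% = cells lacking DAX-1 with DMSO; higher inhibition means more luminescence from relief of DAX-1 repression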
hcDAF12 agonist: activates DAF-12 receptor from parasite H. contortus; HEK293 hcDAF-12 lit1-tk-luc reporter, luminescence; 0% DMSO, 100% Δ7-dafachronic acid; activation, % at 6.8 µM; actives 1.4% (n = 370,000); AID 652067;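 active = activation above the mean of all tested compounds plus 3 SD, cut at about 5.5% in these data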;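 also: 100% = response to 3 µM Δ7-dafachronic acid high control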
DAX1 inh-2: inhibitors of human orphan nuclear receptor DAX1 (NR0B1). inhibition, % at 6.75 µM. actives 0.99% (n = 340,000). AID 504766. P51843. HEK293 Gal4-DAX1 luciferase reporter, luminescence;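 active = inhibition above the mean over all tested compounds plus 3 SD, cut at about 4.2% in these data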;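 also: 0% = DAX1-transfected cells with DMSO and 100% = empty-vector control cells with DMSO; inhibition shows as a rise in luminescence from relieved DAX1 repression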
Target sequence (P51843 207-470 limits assumed): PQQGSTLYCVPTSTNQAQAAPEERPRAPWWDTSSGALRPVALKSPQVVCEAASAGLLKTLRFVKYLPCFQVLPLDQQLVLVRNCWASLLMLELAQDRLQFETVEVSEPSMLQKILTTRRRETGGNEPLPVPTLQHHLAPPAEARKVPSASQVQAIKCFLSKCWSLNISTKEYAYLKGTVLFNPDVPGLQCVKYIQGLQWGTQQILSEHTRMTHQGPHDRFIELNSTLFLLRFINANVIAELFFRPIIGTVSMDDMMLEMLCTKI
ssDAF12 agonist: activates DAF-12 receptor from parasite S. stercoralis; HEK293 ssDAF-12/GRIP1 lit1-tk-luc reporter, luminescence; % of 3 µM dafachronic acid response; activation, % at 6.8 µM; actives 1% (n = 370,000);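 active = activation above the mean over all tested compounds plus 3 SD, cut at about 0.9% in these data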;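 also: 0% = DMSO-only wells and 100% = 3 µM delta7-dafachronic acid wells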
hgDAF12 agonist: hgDAF-12 agonism, primary luciferase screen; activation, % at 6.8 µM; actives 1.8% (n = 370,000); HEK293 GAL4-hgDAF12 UAS-luciferase reporter, agonist luminescence; normalized to butyrate control;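 active = activation above a cutoff set at the mean of all screened compounds plus 3 SD, cut at about 10% in these data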;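 also: 0% = DMSO wells and 100% = sodium butyrate wells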
The depositor's hits bear a star.

COc1ccc(-c2c(-c3ccc(OC)nc3)c3ccccc3n2C)cc1 was read as DAX1 inh-1 -0.5, hcDAF12 agonist 0.0, DAX1 inh-2 0.2, ssDAF12 agonist -0.9 and hgDAF12 agonist 1.0.
Screening Nc1ncnc2nc(SCCOc3ccc(Cl)cc3)[nH]c12 returned DAX1 inh-1 -0.2, hcDAF12 agonist -0.1, DAX1 inh-2 -0.2, ssDAF12 agonist -1.2 and hgDAF12 agonist 0.2.
For COc1ccc(-c2cc3ccccc3n2CC(O)CN2CCC(C)CC2)cc1 (configuration not stated) the results were DAX1 inh-1 2.8, hcDAF12 agonist 5.7*, DAX1 inh-2 2.7, ssDAF12 agonist -0.1 and hgDAF12 agonist 2.9.
Screening CCN(CC)C(=O)CC[C@H]1CC[C@]2(CCCN(c3ccccc3)C2)O1 returned DAX1 inh-1 -1.5, hcDAF12 agonist -0.3, ssDAF12 agonist -0.6 and hgDAF12 agonist 2.1.
Screening COc1cc(CNc2ccc3c(c2)CCC3)cc(OC)c1O returned DAX1 inh-1 0.5, hcDAF12 agonist -0.1, DAX1 inh-2 0.5, ssDAF12 agonist -1.4 and hgDAF12 agonist -0.2.
`O=C(OCc1ccc([N+](=O)[O-])cc1)c1ccc2ccccc2n1` gave DAX1 inh-1 0.3, hcDAF12 agonist 4.3, DAX1 inh-2 -1.8, ssDAF12 agonist -0.6 and hgDAF12 agonist 0.5.
For CCOC(=O)C1=C(C)Nc2nc(C)nn2C1c1ccc(OC)c(OC)c1 (configuration not stated) the results were DAX1 inh-1 0.2, hcDAF12 agonist 1.0, DAX1 inh-2 4.6*, ssDAF12 agonist -0.8 and hgDAF12 agonist 2.4.
`CCCCCCCCN1CCS(=O)(=O)N(Cc2ccccc2)C(C(=O)OC)C1` (configuration not stated) gave DAX1 inh-1 -0.7, hcDAF12 agonist -2.3, ssDAF12 agonist -1.0 and hgDAF12 agonist -1.2.
Screening CCN(Cc1ccccc1)S(=O)(=O)c1ccc(C(=O)N(CCCN(C)C)c2nc3c(F)cccc3s2)cc1 returned DAX1 inh-1 0.8, hcDAF12 agonist 5.7*, DAX1 inh-2 1.4, ssDAF12 agonist -1.1 and hgDAF12 agonist 1.0.
`Cc1ccc(NC(=O)CC(NCC2CCCO2)C(=O)O)cc1C` (configuration not stated) gave DAX1 inh-1 0.7, hcDAF12 agonist 1.0, DAX1 inh-2 -0.9, ssDAF12 agonist -1.1 and hgDAF12 agonist -0.7.
`CC(C)C[C@H](NC(=O)OC(C)(C)C)C(=O)N[C@@H](CO)[C@H](O)[C@@H]1C[C@@H]1C(=O)N1CCCC1` gave DAX1 inh-1 0.3, hcDAF12 agonist -0.9, DAX1 inh-2 1.2, ssDAF12 agonist -1.1 and hgDAF12 agonist -1.8.
Screening CN(C)c1ccc(-c2csc(C(O)(c3ccccc3)C(F)(F)F)n2)cc1 (configuration not stated) returned DAX1 inh-1 0.0, hcDAF12 agonist 1.1, ssDAF12 agonist -0.5 and hgDAF12 agonist -0.8.
Brc1ccccc1/C=N/Nc1ccccn1 was read as DAX1 inh-1 -0.4, hcDAF12 agonist 4.1, DAX1 inh-2 1.1, ssDAF12 agonist -0.3 and hgDAF12 agonist 8.8.
O=C(O)Cc1sc(Nc2ccc(Cl)cc2)nc1-c1cccs1 was read as DAX1 inh-1 1.6, hcDAF12 agonist 5.8*, ssDAF12 agonist 0.1 and hgDAF12 agonist 8.6.
`CN1C(=O)C(O)(CC(=O)c2ccccc2O)c2cc(Br)ccc21` (configuration not stated) gave DAX1 inh-1 -0.9, hcDAF12 agonist 3.1, DAX1 inh-2 4.4*, ssDAF12 agonist -0.2 and hgDAF12 agonist -1.1.
`CCCCCCCCS(=O)CCC(=O)O` (configuration not stated) gave DAX1 inh-1 0.7, hcDAF12 agonist 0.7, DAX1 inh-2 0.6, ssDAF12 agonist -0.1 and hgDAF12 agonist 0.5.
`CCOc1cccc2sc(N(CCCN(C)C)C(=O)c3ccc(S(=O)(=O)N(CC)Cc4ccccc4)cc3)nc12` gave DAX1 inh-1 -1.6, hcDAF12 agonist 1.1, DAX1 inh-2 2.7, ssDAF12 agonist -0.8 and hgDAF12 agonist 1.0.
Screening COC(=O)c1sc(NC(=O)COc2ccccc2C)nc1C returned DAX1 inh-1 0.8, hcDAF12 agonist -0.3, DAX1 inh-2 -0.2, ssDAF12 agonist -1.5 and hgDAF12 agonist -1.0.
COc1cc(C2C3=C(COC3=O)OC(C)(C)Oc3cc4c(cc32)OCO4)cc(OC)c1OC (configuration not stated) was read as DAX1 inh-1 4.1*, hcDAF12 agonist -0.9, DAX1 inh-2 -0.1, ssDAF12 agonist -0.4 and hgDAF12 agonist -5.2.
Screening O=C(CSc1ccsc1[N+](=O)[O-])NCc1ccccc1 returned DAX1 inh-1 1.4, hcDAF12 agonist 6.5*, DAX1 inh-2 0.8, ssDAF12 agonist 0.9* and hgDAF12 agonist 9.8.
Screening Cc1ccc(NCCC(=O)c2cccs2)cc1 returned DAX1 inh-1 4.2*, hcDAF12 agonist 5.0, DAX1 inh-2 2.5, ssDAF12 agonist 1.4* and hgDAF12 agonist 11.9*.
`CSc1ccc(/C=C(/NC(=O)c2ccc(C)cc2)C(=O)Nc2cccc(F)c2)cc1` gave DAX1 inh-1 -0.2, hcDAF12 agonist 6.3*, DAX1 inh-2 2.0, ssDAF12 agonist -1.4 and hgDAF12 agonist 5.1.
CC(=O)Nc1c(O)[nH]c2ccccc12 was read as DAX1 inh-1 -0.1, hcDAF12 agonist 0.8, DAX1 inh-2 -0.2, ssDAF12 agonist -0.9 and hgDAF12 agonist 0.9.
Screening Cc1noc(C(=O)Nc2cccc(O)c2)c1Cl returned DAX1 inh-1 1.1, hcDAF12 agonist 5.6*, DAX1 inh-2 -0.2, ssDAF12 agonist 0.5 and hgDAF12 agonist 3.6.
For CCN(CC)c1cc2c(c3c1ccn3C)C1CCC2O1 (configuration not stated) the results were DAX1 inh-1 -0.2, hcDAF12 agonist -2.3, ssDAF12 agonist 0.9* and hgDAF12 agonist -2.3.
FC(F)(F)c1nnc2c(Sc3ccccc3)nc3ccccc3n12 was read as DAX1 inh-1 0.5, hcDAF12 agonist 4.1, DAX1 inh-2 0.0, ssDAF12 agonist -0.4 and hgDAF12 agonist 5.6.
For O=C(Nc1cc2c(oc1=O)CCCC2=O)c1cccc(Cl)c1 the results were DAX1 inh-1 -0.6, hcDAF12 agonist 0.7, DAX1 inh-2 -0.2, ssDAF12 agonist -1.1 and hgDAF12 agonist 3.8.
Screening FC(F)(F)c1ccccc1CN1CCCc2nc(-c3ccc(Br)cc3)ccc21 returned DAX1 inh-1 2.5, hcDAF12 agonist -0.4, ssDAF12 agonist 2.6* and hgDAF12 agonist 6.9.
`Cc1ccccc1C(=O)NC1CCN(Cc2ccccc2)CC1` gave DAX1 inh-1 0.2, hcDAF12 agonist 0.7, DAX1 inh-2 0.2, ssDAF12 agonist 1.4* and hgDAF12 agonist 0.2.
`CCOc1ccc(C(=O)Nc2ccc(Cl)cn2)cc1Cl` gave DAX1 inh-1 2.9, hcDAF12 agonist 1.4, DAX1 inh-2 1.6, ssDAF12 agonist -0.1 and hgDAF12 agonist 12.6*.
Screening O=C(CSc1nc(=O)n2ccccc2n1)Nc1cccc2ccccc12 returned DAX1 inh-1 0.8, hcDAF12 agonist 1.7, DAX1 inh-2 0.5, ssDAF12 agonist 1.0* and hgDAF12 agonist 1.6.
